{"source": "paper PMC7819943", "about": "“Rice protein-binding microarrays: a tool to detect cis-acting elements near promoter regions in rice”", "note": "In all, about 35,000 sequences were measured (“fluorescence intensity (a.u.)”: median about 10,000, highest 2% from about 52,000 on). The entries come from a sample that favours the highest values as a whole.", "data": [{"target": "T1, OsWOX13 (Oryza sativa, UniProt Q5QMM3 1-267)", "T1 sequence": "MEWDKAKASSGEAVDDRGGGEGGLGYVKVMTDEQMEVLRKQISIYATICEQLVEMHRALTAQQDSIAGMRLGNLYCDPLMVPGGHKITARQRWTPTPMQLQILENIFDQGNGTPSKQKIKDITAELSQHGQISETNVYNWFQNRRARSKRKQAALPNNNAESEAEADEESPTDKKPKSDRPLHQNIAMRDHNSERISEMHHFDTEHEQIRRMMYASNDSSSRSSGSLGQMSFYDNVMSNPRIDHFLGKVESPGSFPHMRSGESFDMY", "assay": "protein-binding microarray (RPBM); PBS, 2% BSA, 51.3 ng/ul salmon testes DNA, 50 uM zinc acetate, 200 nM TF, 25 C, 1 h; high values mean tight binding", "details": "protein: recombinant; tags: N-terminal polyhistidine and DsRed monomer fusion (pET32a); label: CyDye5-dUTP incorporated in the synthesized complementary strand; 3' TTTTT single-stranded linker to array surface; dsDNA, one strand shown", "outline": "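For the binding signal, per-feature fluorescence intensity was read in arbitrary units on an Axon 4000B scanner. Before scanning, a 2% BSA-blocked custom Agilent array made double-stranded with Cy5-dUTP was washed after 1 h at 25 °C with 200 nM protein and 50 µM zinc acetate. The proteins were Ni–NTA-purified transcription factors with N-terminal polyhistidine and DsRed fusions, expressed in E. coli BL21-CodonPlus.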", "values": [{"sequence": "TATTAATTGGATAAAGTCATCTATATTAATGTGGATAATACGGAGTCACCTAGTGCAG", "binding signal": "17600 fluorescence intensity (a.u.)"}, {"sequence": "CCTGATTAATTGGGTCGTCGTTCCATTCCCAGCCGATCGACGGAGTCACCTAGTGCAG", "binding signal": "65200 fluorescence intensity (a.u.)"}, {"sequence": "TTCGATTTAACTGTTCTATTACTGAGGTACTCTTCGATTTCGGAGTCACCTAGTGCAG", "binding signal": "6940 fluorescence intensity (a.u.)"}, {"sequence": "TTTTATAATTATATAGCACACCCCACTTCACACGCATATCCGGAGTCACCTAGTGCAG", "binding signal": "15300 fluorescence intensity (a.u.)"}, {"sequence": "ATAATTGAAAATTGATTAGAGTACCTTTTGATGAGATAGCCGGAGTCACCTAGTGCAG", "binding signal": "57300 fluorescence intensity (a.u.)"}, {"sequence": "ATGGGAGGTGAGATTGGGATTGGGAAATAAATGAATGGCTCGGAGTCACCTAGTGCAG", "binding signal": "5250 fluorescence intensity (a.u.)"}, {"sequence": "AAAGGGATGAGATTGAAGCAATTCCCGTGACTAGAAAACGCGGAGTCACCTAGTGCAG", "binding signal": "3320 fluorescence intensity (a.u.)"}, {"sequence": "TCATGTCATAAATTAAATTATTTGAAATTATTTGGTACAGCGGAGTCACCTAGTGCAG", "binding signal": "13900 fluorescence intensity (a.u.)"}, {"sequence": "AAAGATAATTGAAAAGTAAACTTGTTGACAGACGGAATCCCGGAGTCACCTAGTGCAG", "binding signal": "30400 fluorescence intensity (a.u.)"}, {"sequence": "GCATGACAAATGGCGTTAATTAGTCCACAAATAATATATACGGAGTCACCTAGTGCAG", "binding signal": "3210 fluorescence intensity (a.u.)"}, {"sequence": "ATAGATAGATAGATAATAGATAGATAGAAGATAGATAGATCGGAGTCACCTAGTGCAG", "binding signal": "44600 fluorescence intensity (a.u.)"}, {"sequence": "CCATTTCTTGCTGATGATTGATGATGAACATTTCTAATAGCGGAGTCACCTAGTGCAG", "binding signal": "27400 fluorescence intensity (a.u.)"}, {"sequence": "TATCTACTAATTTAACTTATAAATGGGTTTATGGGTTGACCGGAGTCACCTAGTGCAG", "binding signal": "11200 fluorescence intensity (a.u.)"}, {"sequence": "TTGATTGATGGGAGTCTAACAAAGTGACAAAACTTAGCAACGGAGTCACCTAGTGCAG", "binding signal": "53900 fluorescence intensity (a.u.)"}, {"sequence": "GCTGTTTGATCCATAATTTATCCGCGCGTCGTCACTCCGACGGAGTCACCTAGTGCAG", "binding signal": "5840 fluorescence intensity (a.u.)"}, {"sequence": "ATTAGTTGGATTGATTCAAACAAAGAGGTGATAATAATTGCGGAGTCACCTAGTGCAG", "binding signal": "11900 fluorescence intensity (a.u.)"}, {"sequence": "TGAAATGTAATTGTGATTTTATCTTGAAATGATCCGATGGCGGAGTCACCTAGTGCAG", "binding signal": "31400 fluorescence intensity (a.u.)"}, {"sequence": "AGCAGCATAAATGCAATTAAATTTGTAGCAATCGAACATGCGGAGTCACCTAGTGCAG", "binding signal": "4680 fluorescence intensity (a.u.)"}, {"sequence": "TTTGGTTGAAATTGAAACGATGTGATGGAAAAGTTGGAAGCGGAGTCACCTAGTGCAG", "binding signal": "5010 fluorescence intensity (a.u.)"}, {"sequence": "TTAGATTATTGAGTCAGATTACTATAAGCTAGATTATTATCGGAGTCACCTAGTGCAG", "binding signal": "12500 fluorescence intensity (a.u.)"}, {"sequence": "GCCTAATTACGCCATGATTTGATAATGTGGTGCTACAGTACGGAGTCACCTAGTGCAG", "binding signal": "41800 fluorescence intensity (a.u.)"}, {"sequence": "AATGGAGATTGGATCTGATTGGTTGTTGTTGCTTGAGGATCGGAGTCACCTAGTGCAG", "binding signal": "62600 fluorescence intensity (a.u.)"}, {"sequence": "ATTTAATGTACAATCATGCTTTTCCGTACTAAATTTTGTTCGGAGTCACCTAGTGCAG", "binding signal": "14800 fluorescence intensity (a.u.)"}, {"sequence": "GGTCCTAATTGACAAATCCACAGAAGTAGTACTCCAGGAGCGGAGTCACCTAGTGCAG", "binding signal": "53000 fluorescence intensity (a.u.)"}, {"sequence": "ACGATCAAATTTAGACATGGAAACTCGTGACTGTGCTTATCGGAGTCACCTAGTGCAG", "binding signal": "6550 fluorescence intensity (a.u.)"}, {"sequence": "GTGATAATGTCCATCAATCTAGCAAATCATTCTCACAACGCGGAGTCACCTAGTGCAG", "binding signal": "26800 fluorescence intensity (a.u.)"}, {"sequence": "GATTTAATTTATTTTGGTAATGATTTGTGGATGATTTTGGCGGAGTCACCTAGTGCAG", "binding signal": "31600 fluorescence intensity (a.u.)"}, {"sequence": "AGGAAAATGTGGTGAGTAATTAGGTTATAATTTATTGAGTCGGAGTCACCTAGTGCAG", "binding signal": "4100 fluorescence intensity (a.u.)"}, {"sequence": "TGGAAATTGATGGAGGATGATCTGCAATTAGAAAGAAGAACGGAGTCACCTAGTGCAG", "binding signal": "29700 fluorescence intensity (a.u.)"}, {"sequence": "ATTGATTGAGAAAATAATGTTGGTGAATAAATTGTTATATCGGAGTCACCTAGTGCAG", "binding signal": "40700 fluorescence intensity (a.u.)"}, {"sequence": "ACACTAATTAGGGAGATAATCTCTCTTGTGGTGTTTGTGTCGGAGTCACCTAGTGCAG", "binding signal": "52300 fluorescence intensity (a.u.)"}, {"sequence": "TCGGTATTGTGATTGAGGGGTAAGAGTAAGTTTCGGCCACCGGAGTCACCTAGTGCAG", "binding signal": "18700 fluorescence intensity (a.u.)"}, {"sequence": "TATTAAGAATTAGATTAGGATTAGGATTGTGTCAATGTTCCGGAGTCACCTAGTGCAG", "binding signal": "4860 fluorescence intensity (a.u.)"}, {"sequence": "TTAAATTTTCTATATAAATCTATTCAAATCTGCATAAATGCGGAGTCACCTAGTGCAG", "binding signal": "3870 fluorescence intensity (a.u.)"}, {"sequence": "AGTTATTGATAACATAAGCCTTAAAAGTTCGCCCTAACCTCGGAGTCACCTAGTGCAG", "binding signal": "4600 fluorescence intensity (a.u.)"}, {"sequence": "ATCTAAGCTCATCTCAACCAATCACAACCATCGTTGATTTCGGAGTCACCTAGTGCAG", "binding signal": "3410 fluorescence intensity (a.u.)"}, {"sequence": "ATGATTGATGTCTTTTATTTTCTTTGTACTAAGGAGCTTGCGGAGTCACCTAGTGCAG", "binding signal": "62700 fluorescence intensity (a.u.)"}, {"sequence": "ATTAGCAATTAATTAATTATTAATTGGATAATTAATCACTCGGAGTCACCTAGTGCAG", "binding signal": "64800 fluorescence intensity (a.u.)"}, {"sequence": "TCTATAAATTGGCCTAGTACCTGGAAAGTGAAATCTGCCACGGAGTCACCTAGTGCAG", "binding signal": "7920 fluorescence intensity (a.u.)"}, {"sequence": "TTTAACACAAATGAGAACTTGATCGATTCCTCGTATTGTTCGGAGTCACCTAGTGCAG", "binding signal": "3850 fluorescence intensity (a.u.)"}, {"sequence": "CTGATGTGATTACGTCTATCCAGTATAATCCCTCTGGTTTCGGAGTCACCTAGTGCAG", "binding signal": "31700 fluorescence intensity (a.u.)"}, {"sequence": "ATTAATAATGTATAATTTATTTTAGTGGTATTAATGTTGTCGGAGTCACCTAGTGCAG", "binding signal": "22400 fluorescence intensity (a.u.)"}]}]}
